# Measurements from PubChem BioAssay.
# Unmarked numbers belong to inactive results.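 How the source made its calls, unless noted: active means viability at or below 10% of carrier control in both of two separate runs; inconclusive means viability at or below 10% in only one of the two runs; inactive means the rest.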
# Molecular target: Receptor tyrosine-protein kinase erbB-2 (Homo sapiens) (UniProt P04626)
# Experiment: reducers of endogenous Her2 protein level, primary screen, SKBR3 breast tumor cells, AlphaScreen, ATP viability (AID 461;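 active means Her2 level under about 52% in both replicate screens, with viability over 70% of control, limit read from the data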;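 further: lower value means less Her2 protein in the cells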)
# Conditions: 18-24 h, at 10 µM, stronger effect = lower value
# Chain of Receptor tyrosine-protein kinase erbB-2 (Homo sapiens) (P04626 whole entry, looked up): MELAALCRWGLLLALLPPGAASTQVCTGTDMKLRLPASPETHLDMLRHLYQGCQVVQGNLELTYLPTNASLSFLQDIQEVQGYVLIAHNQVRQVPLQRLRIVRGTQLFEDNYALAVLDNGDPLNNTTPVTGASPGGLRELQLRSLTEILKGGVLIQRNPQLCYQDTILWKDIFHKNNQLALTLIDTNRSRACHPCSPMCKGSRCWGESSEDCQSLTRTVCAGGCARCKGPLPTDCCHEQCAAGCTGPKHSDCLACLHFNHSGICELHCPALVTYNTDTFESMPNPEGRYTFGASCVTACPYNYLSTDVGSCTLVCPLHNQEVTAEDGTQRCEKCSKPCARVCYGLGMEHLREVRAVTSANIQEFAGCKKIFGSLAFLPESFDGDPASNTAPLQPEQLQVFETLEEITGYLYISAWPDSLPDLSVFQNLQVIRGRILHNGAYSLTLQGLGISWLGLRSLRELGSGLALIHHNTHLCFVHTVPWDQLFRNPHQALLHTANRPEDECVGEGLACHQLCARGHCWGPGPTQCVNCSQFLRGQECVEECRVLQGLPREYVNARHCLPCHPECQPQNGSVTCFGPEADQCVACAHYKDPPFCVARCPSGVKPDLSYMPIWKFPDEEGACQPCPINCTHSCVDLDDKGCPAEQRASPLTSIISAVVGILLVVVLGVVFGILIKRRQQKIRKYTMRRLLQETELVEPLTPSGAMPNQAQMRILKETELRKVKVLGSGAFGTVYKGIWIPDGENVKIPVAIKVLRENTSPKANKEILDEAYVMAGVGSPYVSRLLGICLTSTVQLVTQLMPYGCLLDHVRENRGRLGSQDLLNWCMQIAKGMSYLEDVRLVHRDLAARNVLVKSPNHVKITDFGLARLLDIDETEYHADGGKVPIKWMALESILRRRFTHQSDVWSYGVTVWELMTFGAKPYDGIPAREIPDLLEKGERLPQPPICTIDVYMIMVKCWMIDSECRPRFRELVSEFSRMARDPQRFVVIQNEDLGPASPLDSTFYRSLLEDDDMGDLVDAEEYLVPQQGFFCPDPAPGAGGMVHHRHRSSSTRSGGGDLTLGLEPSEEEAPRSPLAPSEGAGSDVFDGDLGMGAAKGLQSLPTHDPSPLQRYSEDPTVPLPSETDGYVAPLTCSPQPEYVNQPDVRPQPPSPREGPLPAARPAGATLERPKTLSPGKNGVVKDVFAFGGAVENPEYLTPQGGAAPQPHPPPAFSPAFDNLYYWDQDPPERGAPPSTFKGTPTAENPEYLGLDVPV
row,SMILES,Her2 level
1,COC(=O)CC1SCCNC1=O (centres undefined),94%
2,O=C(NCc1ccc(F)cc1)C1CCN(C(=O)NCc2ccccc2)CC1,110%
3,Cc1ccc(-n2nnnc2SCC(=O)N2CCN(C(=O)c3ccco3)CC2)c(C)c1,84.5%
4,CCOC(=O)c1cc2c(=O)n3cccc(C)c3nc2n(CCc2ccccc2)c1=N,72%
5,CC(=O)c1ccc(NS(=O)(=O)c2ccccc2)cc1,137%
6,Cn1c(-n2c(-c3ccco3)nc3ccccc3c2=O)nc2ccccc21,98%
7,O=C(CSc1ncnc2c1cnn2Cc1ccccc1)Nc1ccc2c(c1)OCCO2,98.5%
8,Cc1cc(C)n(-c2nc3c(c(=O)n(Cc4ccc(Cl)c(Cl)c4)c(=O)n3C)n2C)n1,99%
9,O=C(O)C1CCCN1C(=O)Nc1ccc(F)cc1 (centres undefined),90.5%
10,COc1ccc(-n2nnc3c(=O)n(C/C=C/c4ccccc4)cnc32)cc1,100%
11,CCc1ccc(CNCc2cccnc2)cc1,100%
12,O=C(CSc1nnc(-c2ccc(Br)o2)n1Cc1ccccc1)c1ccccc1F,91%
13,Cc1sc2c(c1C)CN(C1CC(C)(C)NC(C)(C)C1)CN2C(=O)c1ccco1,80.5%
14,N#Cc1c(NC(NC(=O)c2ccco2)C(=O)c2ccccc2)sc2c1CCCC2 (centres undefined),73.5%
15,Cc1c(NC(=O)C(C)OC(=O)COc2cccc3c2OC(C)(C)C3)c(=O)n(-c2ccccc2)n1C (centres undefined),106%
16,COc1cccc(-c2noc(C3CCCN(C(=O)Cc4ccccc4)C3)n2)c1 (centres undefined),94%
17,O=C(c1ccccc1Br)N1CCN(c2ccccc2)CC1,83.5%
18,CCOC(=O)C1CCN(c2c(NCCN3CCN(c4ccccc4)CC3)c(=O)c2=O)CC1,98.5%
19,O=C(CSc1nc(-c2ccccc2)cs1)NCc1ccco1,102%
20,COc1ccc(NS(=O)(=O)c2c(C)[nH]c(=O)[nH]c2=O)c(OC)c1,91%
21,CC1CCN(C(=O)CN2C(=O)C(C)(C)Oc3ccc(C(=O)NC4CCCC4)cc32)CC1,104%
22,Cc1cc(=O)n2nc(-c3ccccc3)sc2n1,92.5%
23,CCOC(=O)C1CCN(c2c(N3CCCCCC3)c(=O)c2=O)CC1,100%
24,C=CCn1c(SCC(=O)c2ccc(OC)cc2)nnc1C(C)NC(=O)c1cccs1 (centres undefined),88.5%

# Test system: not listed separately
# Experiment: SK-BR-3 cell growth inhibitors, pilot screen, 24 h, human (AID 572);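 further: compound exposure lasted between 18 and 24 h rather than exactly 24 h; 100% = carrier-treated control wells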
# Conditions: SK-BR-3 viability, CellTiter-Glo luminescence, at 10 µM, stronger effect = lower value
row,SMILES,viability
1,COC(=O)c1ccc(CSc2nc(-c3ccc(OC)cc3)nc3c2c(=O)n(C)c(=O)n3C)o1,100%
2,COC(=O)c1[nH]c2cc(OC)ccc2c1NC(=O)CN1CCOCC1,116%
3,NC(=O)CSc1nnc(-c2ccc(O)cc2)n1Cc1ccco1,108%
4,COc1ccccc1NC(=O)C1=C(C)Nc2nc(CCCO)nn2C1c1cccnc1 (centres undefined),132%
5,CCOc1ccc(NC(=O)c2ccc3c(c2)N(Cc2ccc(F)cc2)C(=O)CS3=O)cc1 (centres undefined),90%
6,CCn1c(=O)cc(OCC(=O)NC2CCCCC2)c2ccccc21,86%
7,COc1ccc(OC)c(C(=O)CSc2nnc(-c3ccc(OC)c(OC)c3)o2)c1,104%
8,Cc1nc(Nc2nc(=O)c3ccccc3n2C)nc2c(C)cccc12,122%
9,CC(C)(C)OC(=O)NCCc1nnc(SCC(=O)c2ccc(Cl)cc2)o1,97.5%
10,CCSc1nnc(NC(=O)C2CCCN(S(=O)(=O)c3cnc[nH]3)C2)s1 (centres undefined),105%
11,O=C1CC(Cc2ccccc2)C(=O)N1CCCn1ccnc1 (centres undefined),101%
12,Cc1ccc(CSC2=NCCN2C(=O)c2ccco2)cc1,95.5%
13,O=C1c2ccccc2C(=O)N1Cc1nc2ccccc2c(=O)n1CCN1CCOCC1,97.5%
14,c1cn(CC2(Cn3ccnc3)COC2)cn1,103%
15,c1cncc(-c2nnc3n2N=C(c2cccs2)CS3)c1,90.5%
16,CCOC(=O)N1CCN(c2c(N3CCc4ccccc4C3)c(=O)c2=O)CC1,87%
17,COC(=O)CC1SCCNC1=O (centres undefined),92%
18,O=C(NCc1ccc(F)cc1)C1CCN(C(=O)NCc2ccccc2)CC1,115%
19,Cc1ccc(-n2nnnc2SCC(=O)N2CCN(C(=O)c3ccco3)CC2)c(C)c1,119%
20,CCOC(=O)c1cc2c(=O)n3cccc(C)c3nc2n(CCc2ccccc2)c1=N,82%

row,SMILES,viability
1,CC(=O)c1ccc(NS(=O)(=O)c2ccccc2)cc1,95%
2,Cn1c(-n2c(-c3ccco3)nc3ccccc3c2=O)nc2ccccc21,83%
3,O=C(CSc1ncnc2c1cnn2Cc1ccccc1)Nc1ccc2c(c1)OCCO2,109%
4,Cc1cc(C)n(-c2nc3c(c(=O)n(Cc4ccc(Cl)c(Cl)c4)c(=O)n3C)n2C)n1,103%
5,O=C(O)C1CCCN1C(=O)Nc1ccc(F)cc1 (centres undefined),87%
6,COc1ccc(-n2nnc3c(=O)n(C/C=C/c4ccccc4)cnc32)cc1,116%
7,CCc1ccc(CNCc2cccnc2)cc1,91%
8,O=C(CSc1nnc(-c2ccc(Br)o2)n1Cc1ccccc1)c1ccccc1F,81.5%
9,Cc1sc2c(c1C)CN(C1CC(C)(C)NC(C)(C)C1)CN2C(=O)c1ccco1,86.5%
10,N#Cc1c(NC(NC(=O)c2ccco2)C(=O)c2ccccc2)sc2c1CCCC2 (centres undefined),86.5%
11,Cc1c(NC(=O)C(C)OC(=O)COc2cccc3c2OC(C)(C)C3)c(=O)n(-c2ccccc2)n1C (centres undefined),112%
12,COc1cccc(-c2noc(C3CCCN(C(=O)Cc4ccccc4)C3)n2)c1 (centres undefined),95%
13,O=C(c1ccccc1Br)N1CCN(c2ccccc2)CC1,85%
14,CCOC(=O)C1CCN(c2c(NCCN3CCN(c4ccccc4)CC3)c(=O)c2=O)CC1,87.5%
15,O=C(CSc1nc(-c2ccccc2)cs1)NCc1ccco1,100%
16,COc1ccc(NS(=O)(=O)c2c(C)[nH]c(=O)[nH]c2=O)c(OC)c1,88.5%
17,CC1CCN(C(=O)CN2C(=O)C(C)(C)Oc3ccc(C(=O)NC4CCCC4)cc32)CC1,82%
18,Cc1cc(=O)n2nc(-c3ccccc3)sc2n1,101%
19,CCOC(=O)C1CCN(c2c(N3CCCCCC3)c(=O)c2=O)CC1,97%
20,C=CCn1c(SCC(=O)c2ccc(OC)cc2)nnc1C(C)NC(=O)c1cccs1 (centres undefined),102%
